Measured values published in PubChem BioAssay AID485270 (The Scripps Research Institute Molecular Screening Center, 2010).
About 5,800 (1.8%) of roughly 330,000 compounds were called active. Cut-off read from the data, not from the text of the source: active = inhibition mostly above about 38% (no sharp cut-off); inactive = mostly below about 40%. Shown is part of a subset that was picked to be rich in actives.

Biological target: Orexin/Hypocretin receptor type 1 (Homo sapiens) (UniProt O43613)
Assay: blocks the human orexin 1 receptor (AID 485270);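 note: 0% = agonist challenge alone and 100% = reference antagonist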
Conditions: OX1R-expressing cells, FRET antagonist read-out; at 6.6 µM; active compounds read high

Chain of Orexin/Hypocretin receptor type 1 (Homo sapiens) (O43613 whole entry, looked up): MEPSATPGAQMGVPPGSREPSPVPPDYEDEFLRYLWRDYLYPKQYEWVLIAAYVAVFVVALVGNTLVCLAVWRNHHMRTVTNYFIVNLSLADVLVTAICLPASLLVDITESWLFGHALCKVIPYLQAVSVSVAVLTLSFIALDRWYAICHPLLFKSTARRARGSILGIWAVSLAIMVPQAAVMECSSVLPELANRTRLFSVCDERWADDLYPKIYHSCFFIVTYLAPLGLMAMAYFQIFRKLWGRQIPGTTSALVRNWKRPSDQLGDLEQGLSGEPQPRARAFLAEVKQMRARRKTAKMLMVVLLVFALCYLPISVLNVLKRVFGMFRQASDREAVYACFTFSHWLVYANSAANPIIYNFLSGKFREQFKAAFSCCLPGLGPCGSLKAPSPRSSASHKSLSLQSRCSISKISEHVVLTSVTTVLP

inhibition, inactive:
O=C(CCS(=O)(=O)c1cccc2nonc12)NCCc1ccccc1Cl 40.5%
CC(C)(C)OC(=O)C[C@@H]1C/C=C\C[C@H](CC(=O)N[C@@H](CO)Cc2ccccc2)C(=O)N[C@H](Cc2ccccc2)COC1=O 4%
Cc1cc(CNC(=O)c2cccc([N+](=O)[O-])c2)c2ccccc2n1 58.6%
Cc1ccc(S(=O)(=O)N2C3C=CC(C3)C2C(=O)O)cc1 (stereo not drawn) 7.96%
CC(=O)c1ccc(OC(=O)N2CCOCC2)cc1 0.24%
COc1ccc(CCn2c(=N)c(C(=O)NCC3CCCO3)cc3c(=O)n4cccc(C)c4nc32)cc1OC (stereo not drawn) 10.8%
CC(C)=CCN1CCN(Cc2cc3ccccc3[nH]2)CC1CCO (stereo not drawn) 7.38%
O=C1OCCN1C(=O)[C@H]1[C@H](c2ccc(Cl)cc2)C(c2cccc(Cl)c2)=NN1c1ccc(Br)cc1 -1.81%
Cc1cc(C(=O)Nc2nnc(C3CC3)s2)c(C)s1 7.15%
CN1CCN(/N=C/c2ccc(C#N)cc2)CC1 37.9%
COc1ccc(Cc2nnc(SCC(=O)Nc3ccc(C)c(Cl)c3)[nH]c2=O)cc1 27%
CN(C(=O)COC(=O)Cc1ccccc1[N+](=O)[O-])C1CCS(=O)(=O)C1 (stereo not drawn) 3.39%
Cc1ccc(S(=O)(=O)N(C)C)cc1NC(=O)C(C)OC(=O)c1ccc2ccccc2n1 (stereo not drawn) 7.22%
Cc1ccc(CCNC(=O)C2CCN(S(=O)(=O)N3CCCC3)CC2)cc1 6.73%
COc1ccccc1-c1nnc(NC(=O)c2ccc3ncsc3c2)o1 8.4%
COc1cc2ccccc2cc1C(=O)N1CCOCC1 9.14%
COc1cc2c(-c3ccc4c(c3)OCO4)c(-c3ccsc3)oc(=O)c2cc1OC 16.2%
Cc1c(NC(=O)CN(C)CC(=O)Nc2ccc(F)c(F)c2F)c(=O)n(-c2ccccc2)n1C 4.65%
COc1ccc2c(CC(=O)NNC(=O)c3ccccc3F)coc2c1 7.98%
COc1cccc2cc(C(N)=O)/c(=N\NC(=O)c3ccccc3)oc12 5.27%
COc1cc(C(=O)OCc2cc(=O)n3ccsc3n2)ccc1OC(C)C 8.65%
Cc1c(NC(=O)C(C)OC(=O)c2ccccc2O)c(=O)n(-c2ccccc2)n1C (stereo not drawn) 5.32%
O=C(Nc1ccc(C(=O)N2CCCCC2)cc1)c1cccc([N+](=O)[O-])c1 4.33%
COc1ccc(C(=O)NC2CC(C)(C)Cc3c2cnn3-c2ccccc2)c(OC)c1 (stereo not drawn) 34.6%
O=C(C[C@H]1C[C@H](C(=O)N2CCOCC2)[C@@]2(CCC3CCCC3)c3[nH]c4ccc(Cl)cc4c3CCN2C1=O)NCc1ccco1 14.4%
Cc1ccsc1C(=O)NCCc1ccco1 7.13%
O=[N+]([O-])c1ccc(N=Cc2c(O)ccc3ccccc23)cc1 26.6%
O=C(CN1C(=O)NC2(CCCC2)C1=O)Nc1cc(C(F)(F)F)ccc1N1CCOCC1 6.5%
Cc1ccc(NS(=O)(=O)c2c(C)[nH]c(C)c2C(=O)N2CCCCC2)c(C)c1 21.7%
CCOC(=O)CCCCCC(=O)Nc1ccc2c(c1)CC(=O)N([C@@H](C)CO)C[C@H](C)[C@@H](CN(C)Cc1ccccc1)O2 0.83%
COc1ccc(CC(=O)N[C@@H]2c3cc(OC)c(OC)cc3C[C@H]2OCc2ccccc2)cc1 16%
CC1(C)C/C(=N/Nc2ccc([N+](=O)[O-])cc2[N+](=O)[O-])C(C)(C)O1 7.54%
CCOCCCNC(=O)c1cc2c(=O)n3ccccc3nc2s1 32.8%
C=CC[C@@H](CC(=O)N[C@H](CO)Cc1ccccc1)C(=O)N[C@H](C)COC(=O)[C@@H](CC=C)Cc1ccc(F)cc1 20.2%
O=C1NC[C@@H](c2ccccc2)OC(=O)[C@H](Cc2ccc(F)cc2)CC/C=C/C[C@H]1CC(=O)N(CCO)Cc1ccccc1 28.2%
O=C(Nc1cc(S(=O)(=O)N2CCCCC2)ccc1Cl)C1COc2ccccc2O1 (stereo not drawn) 2.12%
CCC(CO)Oc1cc(NC(=O)c2cccc3ccccc23)c2ncn(C(C)C)c2c1 (stereo not drawn) 12.5%
Cc1cc(NC(=O)CSc2ncc(C(F)(F)F)cc2Cl)no1 0.5%
COCCN(Cc1nc(-c2ccc(C(F)(F)F)cc2)no1)C(C)C -2.95%
O=C(CN1C(=O)/C(=C\c2ccc(C(F)(F)F)cc2)Sc2ccccc21)NCc1ccco1 38.3%
O=C(COc1ccc(Br)cc1F)NCC1(N2CCCCC2)CCCCC1 9.11%
O=C(CCN1C(=O)c2ccccc2C1=O)Nc1ccncc1 21.2%
O=C(CCCOc1ccccc1)NNC(=O)c1ccc(Cl)cc1 2.88%
Cc1ccc(S(=O)(=O)NC2CCCCCC2)cc1 10.9%
Cc1cccc(C(=O)N[C@H](C(=O)NCc2cccs2)C(C)C)c1 11.5%
Cn1c(N)c(C(=O)COC(=O)c2cnc(Cl)c(Cl)c2)c(=O)n(C)c1=O 6.46%

inhibition, active:
Cc1oc2c(c1C(=O)N1CCOCC1)C(=O)c1ccccc1C2=O 90.1%
COc1cccc(/C=C/c2ccc3ccccc3n2)c1OC(C)=O 92%
CN=C1C=C/C(=N/N=c2\ccn(O)cc2C)C=C1C 58.6%
COc1cccc(CNC(=O)CN2C(=O)NC(Cc3ccccc3)(c3ccccc3)C2=O)c1 (stereo not drawn) 40.8%
CCOC(=O)CSc1nnc(-c2ccc([N+](=O)[O-])cc2)o1 58.6%
Cc1ccc(C(=O)N/C(=C/c2ccc(-c3cccc([N+](=O)[O-])c3)o2)C(=O)NCCCN(C)C)cc1 63.9%
O=C(NCc1ccccc1)c1onc(CSc2nc3ccccc3[nH]2)c1C(=O)NCc1ccccc1 71.2%
Cc1ccc(S(=O)(=O)N2[C@@H](c3cccc4ccccc34)C(C(=O)O)=C[C@H]2C(C)(C)C)cc1 46.2%
Cc1cc(-c2ccc(C)c(S(=O)(=O)NC(C)Cc3ccco3)c2)on1 (stereo not drawn) 46%
Cc1nc2nc(SCC(=O)Nc3cccc(F)c3)[nH]c2cc1Br 57.5%
Cc1ccc([C@@H]2CC=C(C(=O)O)[C@H](c3cccc(Cl)c3)N2S(=O)(=O)c2ccc(C)cc2)cc1 82.9%
Oc1ccc(N=Nc2nccs2)c(O)c1 58.9%
